Test results reported in PMC4336329 (PLoS ONE, 2015).
Hit rate of the full screen: of about 310,000 compounds, about 14,000 (4.5%) showed an effect of 50% or more. The effect is printed as a negative number. For the sample, strong results were picked, then their nearest neighbours and some compounds at random.
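Also: peak tail current of the secondary pulse compared with the same well before compound.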

Each compound was assayed against human ether-à-go-go-related gene (hERG) potassium channel (human, UniProt Q12809) (assay: primary screen, population patch clamp on CHO cells stably expressing hERG; higher = less effect of the substance).
Chain of human ether-à-go-go-related gene (hERG) potassium channel (Q12809 whole entry, looked up): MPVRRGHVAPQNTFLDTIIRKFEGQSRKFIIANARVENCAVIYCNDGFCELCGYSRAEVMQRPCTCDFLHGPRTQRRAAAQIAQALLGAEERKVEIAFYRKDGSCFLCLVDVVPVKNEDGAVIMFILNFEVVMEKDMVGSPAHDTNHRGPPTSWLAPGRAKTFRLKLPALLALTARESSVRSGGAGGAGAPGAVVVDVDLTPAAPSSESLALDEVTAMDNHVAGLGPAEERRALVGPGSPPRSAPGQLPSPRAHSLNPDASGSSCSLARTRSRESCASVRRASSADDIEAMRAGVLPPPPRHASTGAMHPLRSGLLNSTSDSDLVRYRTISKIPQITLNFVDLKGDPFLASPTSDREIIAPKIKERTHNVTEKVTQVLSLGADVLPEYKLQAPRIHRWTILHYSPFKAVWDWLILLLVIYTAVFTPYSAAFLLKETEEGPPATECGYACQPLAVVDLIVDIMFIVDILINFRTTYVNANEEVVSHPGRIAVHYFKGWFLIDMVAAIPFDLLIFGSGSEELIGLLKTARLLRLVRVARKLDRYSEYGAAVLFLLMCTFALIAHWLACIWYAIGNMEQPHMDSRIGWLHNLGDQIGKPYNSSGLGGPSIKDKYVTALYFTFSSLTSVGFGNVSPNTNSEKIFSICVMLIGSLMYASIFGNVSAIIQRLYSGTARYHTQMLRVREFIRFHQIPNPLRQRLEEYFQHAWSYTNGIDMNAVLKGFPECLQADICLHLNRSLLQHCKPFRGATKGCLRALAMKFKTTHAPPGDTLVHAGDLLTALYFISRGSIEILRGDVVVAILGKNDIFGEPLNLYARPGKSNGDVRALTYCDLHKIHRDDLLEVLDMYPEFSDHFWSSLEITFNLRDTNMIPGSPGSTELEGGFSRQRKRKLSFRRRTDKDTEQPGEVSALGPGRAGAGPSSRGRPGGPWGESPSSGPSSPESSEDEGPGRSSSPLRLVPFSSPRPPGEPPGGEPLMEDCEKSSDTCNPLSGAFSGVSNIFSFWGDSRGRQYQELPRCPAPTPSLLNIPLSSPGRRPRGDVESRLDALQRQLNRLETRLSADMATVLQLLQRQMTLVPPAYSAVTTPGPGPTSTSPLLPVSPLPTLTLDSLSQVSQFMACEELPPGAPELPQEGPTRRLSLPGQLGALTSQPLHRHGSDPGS
With `Cc1onc(-c2ccccc2)c1C(=O)N1CCN(c2ccc([N+](=O)[O-])cc2)CC1` the “hERG current change (%, negative = inhibition) at 10uM” value was -36.4%. For `CCN1CCN(Cc2cccnc2)CC1`, the “hERG current change (%, negative = inhibition) at 10uM” value was 17.1%. In the case of `COC(CNc1ccc([N+](=O)[O-])c(NCC(OC)OC)c1C#N)OC`, the “hERG current change (%, negative = inhibition) at 10uM” value is reported as 5.62%. In the case of `Clc1ccc(-c2nnc3n2CCCS3)cc1`, the “hERG current change (%, negative = inhibition) at 10uM” value is reported as 6.34%. In the case of `O=C(Cc1csc(NC(=O)Nc2ccc(Cl)cc2)n1)NCc1ccccn1`, the “hERG current change (%, negative = inhibition) at 10uM” value is reported as -44.7%. With `CC(C)(C)NC(=O)NC(=O)CN1C(=O)NC(C)(c2ccccc2)C1=O` (stereo not shown) the “hERG current change (%, negative = inhibition) at 10uM” value was 15.8%. For `CCCNC(=O)C(Cc1cccc(C#N)c1)NC(=O)c1ccc(C#N)cc1` (stereo not shown), the “hERG current change (%, negative = inhibition) at 10uM” value was -55.9%. For `O=C(c1ccc(F)cc1)C1CCN(C(=S)Nc2ccc(F)cc2)CC1`, the “hERG current change (%, negative = inhibition) at 10uM” value was -57.2%. For `COc1ccc(C2CC(c3ccc(Cl)cc3)=NN2C(C)=O)cc1` (stereo not shown), the “hERG current change (%, negative = inhibition) at 10uM” value was -23.5%. `CC1CCCCN1S(=O)(=O)c1ccc(NC(=O)c2cccs2)cc1` (stereo not shown) was tested, and the “hERG current change (%, negative = inhibition) at 10uM” value was -11.3%. With `COc1ccc(CC(=O)NCC2CCCN(Cc3ccccc3OC)C2)cc1` (stereo not shown) the “hERG current change (%, negative = inhibition) at 10uM” value was 10.5%. For `CN1OC(COC(=O)c2ccc(Cl)cc2)CC1c1ccccc1` (stereo not shown), the “hERG current change (%, negative = inhibition) at 10uM” value was -4.56%. For `COc1cccc(CSc2nnc(CSc3nc4nc(C)cc(C)n4n3)s2)c1`, the “hERG current change (%, negative = inhibition) at 10uM” value was -54.4%. `Cc1ccccc1NC(=S)N1CCC(C(=O)c2ccc(F)cc2)CC1` was tested, and the “hERG current change (%, negative = inhibition) at 10uM” value was -45%. `Cc1ccc(NC(=O)C(c2ccccc2)N2CCN(C(=O)c3ccco3)CC2)cc1` (stereo not shown) was tested, and the “hERG current change (%, negative = inhibition) at 10uM” value was -72.9%. In the case of `CCc1c(C)nc2ncnn2c1Nc1ccc(C)c(C)c1`, the “hERG current change (%, negative = inhibition) at 10uM” value is reported as -17.6%. For `CCC(C)(C(=O)NC1CCCCC1)N(Cc1ccco1)C(=O)CC1NC(=O)NC1=O` (stereo not shown), the “hERG current change (%, negative = inhibition) at 10uM” value was 5.88%. `CC1CCCCN1S(=O)(=O)c1ccc(C(=O)N(CCCN(C)C)c2nc3ccc(Br)cc3s2)cc1.Cl` (stereo not shown) was tested, and the “hERG current change (%, negative = inhibition) at 10uM” value was -37%. For `O=C1CCCN1c1ccc(S(=O)(=O)N2CCN(c3ccccc3)CC2)cc1`, the “hERG current change (%, negative = inhibition) at 10uM” value was 16.3%. In the case of `Cn1c(CCNC(=O)c2ccco2)nc2cc(NS(=O)(=O)c3ccc(Cl)cc3)ccc21`, the “hERG current change (%, negative = inhibition) at 10uM” value is reported as -65.2%. With `CN1Cc2c(N3CCOCC3)nc3sc(C#N)c(N)c3c2CC1(C)C` the “hERG current change (%, negative = inhibition) at 10uM” value was -8.57%. In the case of `COc1ccc(NC(=O)Cc2nnc(SCC(=O)NC3CCCC3)n2C)cc1`, the “hERG current change (%, negative = inhibition) at 10uM” value is reported as 15.3%. In the case of `COc1ccc(C(CNC(=O)c2cccc(NS(=O)(=O)c3ccc(C)c(F)c3)c2)N2CCOCC2)cc1` (stereo not shown), the “hERG current change (%, negative = inhibition) at 10uM” value is reported as -9.43%. In the case of `CCOc1ccc(N2CC(C(=O)Nc3ccccc3F)CC2=O)cc1` (stereo not shown), the “hERG current change (%, negative = inhibition) at 10uM” value is reported as -13.5%. In the case of `Cc1ccc(C(=O)NCc2ccccc2CN2CCCC2)cc1S(=O)(=O)N1CCOCC1`, the “hERG current change (%, negative = inhibition) at 10uM” value is reported as -61.4%. With `Cc1cccc(C)c1NC(=O)C(NC=O)c1ccc(N(C)C)cc1` (stereo not shown) the “hERG current change (%, negative = inhibition) at 10uM” value was -11.1%. `O=C(O)c1ccc(N/N=C/c2cccc(C(F)(F)F)c2)cc1` was tested, and the “hERG current change (%, negative = inhibition) at 10uM” value was 27.3%. With `Cc1cc(NC(=O)c2cnn3c(C(F)(F)F)cc(-c4ccc(Br)cc4)nc23)no1` the “hERG current change (%, negative = inhibition) at 10uM” value was 24.4%. With `CCc1cc(=O)oc2c(CN3CCN(C)CC3)c(O)ccc12` the “hERG current change (%, negative = inhibition) at 10uM” value was 8.25%. For `Cc1nc2cc(NC(=O)Nc3ccc(Br)cc3)ccc2o1`, the “hERG current change (%, negative = inhibition) at 10uM” value was 9.81%. For `CC1(C)Cc2nc(N3CCOCC3)c(C#N)cc2CO1`, the “hERG current change (%, negative = inhibition) at 10uM” value was 7.25%. With `CCOC(=O)C1(Cc2ccc(Cl)cc2)CCN(C(=O)CCc2cnccn2)CC1` the “hERG current change (%, negative = inhibition) at 10uM” value was -50%. For `O=C(CSc1nc(-c2ccccc2)cs1)N1CCN(C(=O)c2ccco2)CC1`, the “hERG current change (%, negative = inhibition) at 10uM” value was -60.6%. `CC1CCN(Cc2cc(=O)oc3cc(O)c(Cl)cc23)CC1` was tested, and the “hERG current change (%, negative = inhibition) at 10uM” value was 9.11%. In the case of `O=C(N/N=C/c1ccco1)c1cc(C2CC2)nc2ccccc12`, the “hERG current change (%, negative = inhibition) at 10uM” value is reported as 4.56%. `CCOc1ccc(NC(=O)CNC(=O)c2ccc(OC)c(OC)c2)cc1` was tested, and the “hERG current change (%, negative = inhibition) at 10uM” value was 0.00778%. In the case of `O=C(O)C(=O)O.c1ccc(COc2ccc(OCCCN3CCCC3)cc2)cc1`, the “hERG current change (%, negative = inhibition) at 10uM” value is reported as -73.8%. For `CC1(C)[C@H]2CC=C(CN3CCC(N4CCC(C(=O)N5CCCC5)CC4)CC3)[C@@H]1C2`, the “hERG current change (%, negative = inhibition) at 10uM” value was -25.1%. For `O=C(NCCCCc1ccccc1)C12CN(Cc3ccccc3)CC1C(c1cccc([N+](=O)[O-])c1)=NO2` (stereo not shown), the “hERG current change (%, negative = inhibition) at 10uM” value was -6.27%. With `COc1ccc(S(=O)(=O)N2CCCC(C(=O)NCc3ccccc3)C2)cc1` (stereo not shown) the “hERG current change (%, negative = inhibition) at 10uM” value was 23.7%. `Br.CC1CCN(Cc2nnnn2-c2cccc([N+](=O)[O-])c2)CC1` was tested, and the “hERG current change (%, negative = inhibition) at 10uM” value was -10.8%. For `CSc1ccc(CN2CCN(CC=C(C)C)C(CCO)C2)cc1` (stereo not shown), the “hERG current change (%, negative = inhibition) at 10uM” value was -46.2%. `CCS(=O)(=O)Nc1cccc(C2=NN(S(C)(=O)=O)C(c3cccs3)C2)c1` (stereo not shown) was tested, and the “hERG current change (%, negative = inhibition) at 10uM” value was -11.1%. For `Cc1ccc(S(=O)(=O)N2[C@@H](c3ccccc3)C(C(=O)O)=CC[C@H]2c2ccc(Cl)cc2)cc1`, the “hERG current change (%, negative = inhibition) at 10uM” value was 18.6%. With `CCN1CCCC1CNCC(=O)Nc1ccc(OC(F)(F)F)cc1.O=C(O)C(=O)O` (stereo not shown) the “hERG current change (%, negative = inhibition) at 10uM” value was -70.7%. In the case of `Cc1ccc(CNC(=O)/C=C/c2ccc(S(=O)(=O)NCc3ccco3)cc2)cc1`, the “hERG current change (%, negative = inhibition) at 10uM” value is reported as -1.37%.
